Structures are written as SMILES. Screen size: about 1,600 compounds; about 20 (1%) were called active. The entries come from a sample that favours actives as a whole. Unmarked numbers belong to inactive results.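 Rule for the calls: active = ratio of uncleaved NAD to its breakdown product ADP-ribose above 4, meaning the enzyme was inhibited; inactive = the rest.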

This note sets out measurements from PubChem BioAssay AID1508615 (Milbrandt Lab, Department of Genetics, Washington …, 2020).

Sequence of NAD(+) hydrolase SARM1 (Homo sapiens) (Q6SZW1 whole entry, looked up): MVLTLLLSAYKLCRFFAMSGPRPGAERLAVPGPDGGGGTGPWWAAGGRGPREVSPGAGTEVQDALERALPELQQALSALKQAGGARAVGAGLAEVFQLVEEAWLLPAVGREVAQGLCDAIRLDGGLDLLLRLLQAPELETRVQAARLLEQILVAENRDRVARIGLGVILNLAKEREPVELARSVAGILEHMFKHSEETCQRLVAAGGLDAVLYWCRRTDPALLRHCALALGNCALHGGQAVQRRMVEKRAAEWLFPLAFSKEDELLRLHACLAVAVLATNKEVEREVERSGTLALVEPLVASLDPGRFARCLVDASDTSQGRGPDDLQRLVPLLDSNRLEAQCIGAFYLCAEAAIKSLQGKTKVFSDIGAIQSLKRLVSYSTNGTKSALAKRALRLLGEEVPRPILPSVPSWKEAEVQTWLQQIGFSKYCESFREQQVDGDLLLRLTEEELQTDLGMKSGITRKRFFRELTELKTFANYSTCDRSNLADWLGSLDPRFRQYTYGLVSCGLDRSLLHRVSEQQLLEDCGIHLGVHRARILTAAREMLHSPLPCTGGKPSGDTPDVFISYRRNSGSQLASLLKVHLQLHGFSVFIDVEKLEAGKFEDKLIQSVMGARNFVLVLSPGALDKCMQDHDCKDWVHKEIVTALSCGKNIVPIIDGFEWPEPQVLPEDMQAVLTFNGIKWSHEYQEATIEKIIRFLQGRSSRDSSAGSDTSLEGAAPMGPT

The test concerns the target NAD(+) hydrolase SARM1 (Homo sapiens) (UniProt Q6SZW1). Description: inhibition of SAM-TIR NAD hydrolysis to ADPR – cell lysate, HPLC readout, primary screen (AID 1508615).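 Note: substrate NAD at 5 µM with 60 min at 37 °C.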 Conditions: HEK293T SAM-TIR lysate, NAD/ADPR ratio by HPLC; at 5 µM; hits give high values.
For `CC(NC(=O)c1ccc(Cl)c(Cl)c1)c1ccc(-c2ccccc2)cc1` (centres undefined), the NAD/ADPR ratio was 3. As to `O=C1c2cc([N+](=O)[O-])ccc2-c2cc(Br)c(N=C(NO)C(F)(F)F)cc21`, the NAD/ADPR ratio is 3. The value for `O=c1[nH]cnc(CN2CCCCC2)c1O` was 3.

For the compound `Cc1nn(-c2ccccc2)c2c1C(c1ccc([N+](=O)[O-])cc1)C(C#N)=C(N)O2` (centres undefined), the NAD/ADPR ratio was 3.

For `Oc1ccccc1-c1nc2c3ccccc3c3ccccc3c2[nH]1`, the NAD/ADPR ratio is 3. Next, `CCN(CC)CCNC(=O)c1ccc(NCN2C(=O)NC(c3ccccc3)(c3ccccc3)C2=O)cc1`: 3; `N#CN=C(N)c1ccccc1`: 3; `CC(C)C(=O)Nc1cccnc1`: 3. In the case of `O=C(Oc1ccccc1)c1cccc2cccc(C(=O)Oc3ccccc3)c12`, the NAD/ADPR ratio is 3.

Consider `Cn1ncc2c(Nc3ccccc3Cl)nc(Nc3ccccc3Cl)nc21`, for which the NAD/ADPR ratio is 3. Turning to `Oc1cc(CNC2CCCCC2)c(O)cc1CNC1CCCCC1`, the NAD/ADPR ratio is 10.8 (active). `CCCCOc1nc2c(c(=O)n(C)c(=O)n2C)n1C`: the NAD/ADPR ratio is 3. For `S=c1nc[nH]c2c1cnn2-c1ccccc1`, the NAD/ADPR ratio was 3. The value for `[O-]/[N+](=C\c1ccccc1)CC1(O)CCCCC1` was 3. Take `NC(=O)Nc1n[nH]c(-c2ccccc2)n1`: the NAD/ADPR ratio is 3.

In the case of `Nc1ncnc2c1ncn2C1OC(CO)C(O)C1N` (centres undefined), the NAD/ADPR ratio is 3. As to `Cc1c(N2CCCC2)cc2c(c1NC(=O)c1ccccc1Cl)C(C)(C)CC2(C)C`, the NAD/ADPR ratio is 3.

For `CCCCSc1nc(C(=O)O)cc(=O)[nH]1`, the NAD/ADPR ratio is 3. `Nc1ccc(Br)cc1Br`: the NAD/ADPR ratio is 3.

Consider `CC(C)(c1cc(Cl)c(O)c(CN2CCOCC2)c1)c1cc(Cl)c(O)c(CN2CCOCC2)c1`, for which the NAD/ADPR ratio is 3. For `CN(C)c1nc(=NCc2ccco2)ss1`, the NAD/ADPR ratio is 9.7 (active). Consider `CSc1nc(Cl)cc(=O)[nH]1`, for which the NAD/ADPR ratio was 3. In the case of `COC1CC(C)C(OC)c2cc(O)cc(c2O)NC(=O)/C(C)=C/C=C\C(C)C(OC(N)=O)/C(C)=C\C(C)C1OC` (centres undefined), the NAD/ADPR ratio was 3.

Turning to `Nc1nc(=S)c2ncn(C3CCCC3)c2[nH]1`, the NAD/ADPR ratio was 3. On to `O=C1C(=Nc2cccc(Cl)c2)CC(c2ccc(Cl)cc2)N1c1cccc(Cl)c1` (centres undefined), for which the NAD/ADPR ratio was 3.

Take `Cc1nc(N)nc(Nc2ccc(C#N)cc2)c1Br`: the NAD/ADPR ratio was 3.

As to `O=[N+]([O-])c1ccc(Sc2ncccn2)c([N+](=O)[O-])c1`, the NAD/ADPR ratio was 3.

Take `O=c1cc(CO)[nH]nc1CO`: the NAD/ADPR ratio was 3. Regarding `COC(=O)C1(C(=O)OC)C2C(=O)C3C(C21)C3(C(=O)OC(C)(C)C)C(=O)OC(C)(C)C` (centres undefined), the NAD/ADPR ratio was 3. In the case of `Cc1ccc(N=Nc2ccc(C)cc2NC(=O)Nc2ccccc2F)cc1`, the NAD/ADPR ratio is 3. For the compound `CCCCCC(=O)N1CCCC1`, the NAD/ADPR ratio was 3. Take `O=C(c1ccccc1)C1C(c2ccccc2)C1[N+](=O)[O-]` (centres undefined): the NAD/ADPR ratio is 5.3 (active).

In the case of `Cc1ccc(-c2cssc2=S)cc1`, the NAD/ADPR ratio was 3. Consider `Nc1ccc(C(=O)Oc2ccc([N+](=O)[O-])cc2)cc1`, for which the NAD/ADPR ratio is 3. The value for `O=C(Nc1ccc(C(=O)O)c(O)c1)c1ccccc1` was 3; that for `O=C(O)c1ccc(NCc2nc3ccccc3[nH]2)cc1` was 3. Regarding `O=C1CCC(NC(=O)c2ccccc2)C(=O)N1` (centres undefined), the NAD/ADPR ratio was 3. With `CN(NC(=O)C(=O)NCc1ccco1)C(=O)NC1CCCCC1`, the NAD/ADPR ratio was 3. With `O=c1c2ccccc2ncn1-c1ccc(Cl)cc1`, the NAD/ADPR ratio is 3.

Consider `NC(=O)c1ccccc1NC(=O)c1ccccc1Cl`, for which the NAD/ADPR ratio is 3.

For `O=C(O)CCC1(c2ccccc2)NC(=O)NC1=O` (centres undefined), the NAD/ADPR ratio is 3. With `CCOC(=O)c1ccc2c(c1)NCc1cccc(OC)c1O2`, the NAD/ADPR ratio was 3. As for `CCOC(=O)c1ccc(NC(=O)Oc2cc(C)c(Cl)cc2C(C)C)cc1`, the NAD/ADPR ratio is 3. Regarding `O=[N+]([O-])c1cc2cccnc2c2ncccc12`, the NAD/ADPR ratio is 3. In the case of `O=C1c2cccc(Oc3ccccc3)c2C(=O)c2cccc(Oc3ccccc3)c21`, the NAD/ADPR ratio is 3. In the case of `O=C1C=C(c2ccccc2)OC(=O)C1C(=O)c1ccccc1` (centres undefined), the NAD/ADPR ratio is 3. Regarding `O=[N+]([O-])c1cccc(/C=C/c2ccccn2)c1`, the NAD/ADPR ratio is 3.

On to `NC(=O)CCC(C(=O)O)N1C(=O)C2C3CCC(C3)C2C1=O` (centres undefined), for which the NAD/ADPR ratio was 3. Next, `COC(=O)c1cncc(C)c1`: 3; `c1ccn(CCc2ccncc2)c1`: 3; `CCC(CO)Nc1nc2ccc(Cl)cc2c2ccccc12` (centres undefined): 3. With `Nc1ccc2c(c1Cl)C(=O)c1ccc(N)c(Cl)c1C2=O`, the NAD/ADPR ratio was 3. The value for `CC1CCC(C(C)C)C(NC(=O)c2ccncc2)C1` (centres undefined) was 3; that for `O=C(/C=C/c1cccnc1)c1ccccc1O` was 3.

Take `CN(C)c1nc(=Nc2cccc(Cl)c2)ss1`: the NAD/ADPR ratio is 11.3 (active). As for `Clc1ccc(SCNc2ccccc2Cl)cc1`, the NAD/ADPR ratio was 3.

In the case of `Cc1oc2c(c(C)nn2-c2ccccc2)c(=O)c1Cl`, the NAD/ADPR ratio was 3. As to `O=c1oc(-c2ccccc2)c(-c2ccccc2)c2ccccc12`, the NAD/ADPR ratio is 3. In the case of `O=[N+]([O-])c1ccc(NN=C(c2ccccc2)c2ccccc2)nc1`, the NAD/ADPR ratio is 2.8. Take `CCOC(=O)/C(C#N)=C/c1cccc(C)c1`: the NAD/ADPR ratio was 3.

Take `CCC(C)Nc1nc2c(c(=O)n(C)c(=O)n2C)n1C` (centres undefined): the NAD/ADPR ratio was 3. `NCc1c(O)ccc2ccccc12`: the NAD/ADPR ratio was 3. Regarding `Cc1cc(=O)c2cc(C(=O)c3ccccc3)ccc2[nH]1`, the NAD/ADPR ratio was 3.

For the compound `Oc1ccc2ccc3[nH]cnc3c2c1`, the NAD/ADPR ratio was 3. Consider `Nc1nc(N)nc(C2C=CCCC2)n1` (centres undefined), for which the NAD/ADPR ratio is 3. For the compound `O=C(O)c1ccc(OCCOc2ccccc2)cc1`, the NAD/ADPR ratio was 3. On to `O=[N+]([O-])c1ccc(Sc2cccc[n+]2[O-])c2nonc12`, for which the NAD/ADPR ratio is 12.6 (active). On to `CCOc1nc(OCC)c2cnn(C)c2n1`, for which the NAD/ADPR ratio was 3. For the compound `CC12CCC(C(=Nc3ccc(N=C4C(=O)C5(C)CCC4C5(C)C)cc3)C1=O)C2(C)C`, the NAD/ADPR ratio was 3.

For the compound `CC1(C)CC(=O)C(CC(=O)c2ccccc2)=C(NN=C(N)N)C1`, the NAD/ADPR ratio was 3. On to `OC(C#Cc1ccccc1)(c1ccccc1)c1ccccc1`, for which the NAD/ADPR ratio was 3. `Cc1nc2c(O)cccc2cc1CO`: the NAD/ADPR ratio was 3.

With `O=C1OCC/C1=C\OCCCO/C=C1\CCOC1=O`, the NAD/ADPR ratio is 3. Next, `C(=C\c1ccncc1)/c1ccncc1`: 3; `Nc1ncnc2c1ncn2C1C=C(CO)C(O)C1O` (centres undefined): 3. For the compound `NNC(=O)CNC(=O)Nc1n[nH]c(=S)s1`, the NAD/ADPR ratio was 3. Consider `O=C(c1cccnc1)C1Cc2ccccc2C1=O` (centres undefined), for which the NAD/ADPR ratio is 3. On to `COC(=O)CC1(C(=O)OC)Nc2cc(Cl)c(Cl)cc2S(=O)(=O)N1O` (centres undefined), for which the NAD/ADPR ratio is 13.5 (active). As to `CN(C)CC1C2CCC(C2)C1O` (centres undefined), the NAD/ADPR ratio was 3. On to `O=C(c1cccnc1)c1cc(-c2ccccn2)c(=O)n2ccccc12`, for which the NAD/ADPR ratio was 3. Turning to `O=C(O)CCNC1CCCCC1`, the NAD/ADPR ratio was 3. The value for `Oc1ccc(Cc2ccccc2Cl)c(O)c1` was 3; that for `CCCCOc1ccc(NC(=O)Nc2nnc(C)s2)cc1` was 3; that for `CCCCN1CCNC1=S` was 3. `COC(=O)Nc1csc2c1NC(=O)CCCC2`: the NAD/ADPR ratio was 3. On to `CC1=C(c2ccccc2)C=NNCC1=O`, for which the NAD/ADPR ratio is 3. In the case of `CC1(CN2CCCC2)CCC(NC(=O)C(c2ccccc2)c2ccccc2)C(C)(C)O1` (centres undefined), the NAD/ADPR ratio is 3. Next, `Cc1ccc(-c2nc(-c3nccc4ccccc34)oc2-c2ccccc2)cc1`: 3. With `CCOC(=O)Cc1c[nH]c(=S)[nH]c1=O`, the NAD/ADPR ratio is 3.

Regarding `Cc1cc2nc(-c3ccccn3)c(-c3ccccn3)nc2cc1C`, the NAD/ADPR ratio is 3. Next, `COC(=O)C1=CC(=O)N2CCN=C2S1`: 3; `COc1cc2c(O)cc(C(=O)O)c(-c3cc(OC)c(OC)c(OC)c3)c2cc1OC`: 3. Next, `COc1ccc(N=Cc2c(O)ccc3c2oc2cc(Cl)c(O)c(Cl)c23)cc1`: 3; `O=C(c1ccccc1)c1ccc(Sc2ccc([N+](=O)[O-])cc2)cc1`: 3; `O=C(NC1CCCCC1)c1cc2ccccc2cc1O`: 3. As to `C1=CC2(C=C1)OC21CCC2(C=CC3(C2)OC3C2CCCCC2)CC1` (centres undefined), the NAD/ADPR ratio is 3. On to `CC(=O)[C@@]1(O)C(C)CC2C3C=C(C)C4=Cc5c(cnn5-c5ccccc5)C[C@]4(C)C3C(O)C[C@@]21C` (some centres undefined), for which the NAD/ADPR ratio is 3.

In the case of `Cc1ccc(NC(=S)NC(=O)c2ccccc2)cc1NC(=S)NC(=O)c1ccccc1`, the NAD/ADPR ratio is 3. With `O=C1NC(=O)C2(CCc3ccccc32)N1` (centres undefined), the NAD/ADPR ratio was 3. Take `CCOC(=O)/C(C#N)=C1\SS/C(=C(/C#N)C(=O)OCC)S1`: the NAD/ADPR ratio was 7.9 (active).

As for `Cc1cccc(NC(=S)Nc2cccc(C)n2)n1`, the NAD/ADPR ratio was 3.

For the compound `CCOC(=O)/C(C#N)=C/c1c[nH]c2ccccc12`, the NAD/ADPR ratio was 3. For the compound `NC(N)=Nc1nc2ccc([N+](=O)[O-])cc2[nH]1`, the NAD/ADPR ratio was 3. With `Cc1ccc([N+](=O)[O-])cc1NC(=O)Nc1cccc(F)c1`, the NAD/ADPR ratio was 3. On to `C=CCNC(=S)Nc1cccc([N+](=O)[O-])c1`, for which the NAD/ADPR ratio is 3.

Regarding `Cc1nc(-c2ccccc2)c(Cc2ccccc2O)c(=O)[nH]1`, the NAD/ADPR ratio was 3. In the case of `Cc1ccc(/C=C2\CCOC2=O)cc1`, the NAD/ADPR ratio is 3.

For the compound `O=[N+]([O-])c1ccc(/C=C/c2ccncc2)cc1`, the NAD/ADPR ratio was 3. Regarding `O=C(Nc1ccc(Cl)cc1)c1cc2c(cc1O)[nH]c1ccccc12`, the NAD/ADPR ratio was 3. Next, `Cn1ncc2c(Nc3ccccc3Cl)nc(Cl)nc21`: 3; `O=C(OCC1CCC=CO1)C1CCC=CO1` (centres undefined): 3. Take `COc1cccc(/C=C2\CCc3ccccc3C2=O)c1`: the NAD/ADPR ratio is 3.

Regarding `Cn1cnc([N+](=O)[O-])c1Sc1ncn[nH]1`, the NAD/ADPR ratio is 3. Consider `Cc1cc(=O)n2c3c(c4c(cc13)c(CN(C)C)cc(=O)n4C)OC2`, for which the NAD/ADPR ratio is 3.
